D2 antagonist – antagonists of human D2 dopamine receptor; HEK293 TREx D2 cells, calcium flux, dopamine EC80; hit rate 2% among 340,000; P14416; inhibition, % at 10 µM; in the data active means inhibition above about 30%; inactive means below that, where a call was filed
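Compounds are added to dye-loaded, induced HEK293 T-REx cells coupled to calcium release via D2; after a 3 min kinetic read an EC80 dopamine stimulus is given and fluorescence is recorded for 3 more min.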
D2 ag-1 – agonists of human D2 dopamine receptor (beta-arrestin). P14416. DiscoveRx PathHunter D2 beta-arrestin, luminescence, 90 min; 100% = 57 uM dopamine signal. activation, % (no concentration beside the values). hit rate 0.084% among 360,000; in the data active means activation above about 40%; inconclusive means between about 15% and that limit
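DiscoveRx PathHunter D2 beta-arrestin cells (2,100/well) attached overnight, then compound-stimulated 90 min at 37 C in HBSS/10 mM HEPES/0.1% Tween-20 buffer; beta-galactosidase complementation read by luminescence after 1 h at ambient temperature. Dopamine 57 uM final (EC100) as control.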
D2 PAM-1 – potentiates the human D2 dopamine receptor allosterically | P14416 | DiscoveRx D2 beta-arrestin cells, luminescence, 90 min; 100% = 57 uM dopamine signal | potentiation, % (test concentration not listed) | hit rate 0.23% among 360,000 | AID 624464; in the data active means potentiation above about 50%; inconclusive means mostly about 30% to 49%
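PathHunter D2 cells, attached overnight at 37 deg C, received compound in DMSO plus dopamine at EC20 (50 nM final) for 90 min at 37 deg C. Beta-arrestin recruitment was read as luminescence after 1 h with detection reagent at ambient temperature.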
D2 PAM-2 – positive allosteric modulators of human D2 dopamine receptor; P14416; HEK293 T-REx D2, calcium flux, EC20 dopamine potentiation; potentiation, % at 10 µM; hit rate 0.34% among 340,000; AID 485347;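 active means potentiation over 3 SD above the plate norm, cut at about 30% in these data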
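Tetracycline-induced Hek293 Trex D2 cells, force-coupled to calcium, loaded with no-wash calcium dye. Compound added with 180 s kinetic read for agonism, then EC20 dopamine and a further 180 s read for potentiation.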
D2 ag-2 – activates the human D2 dopamine receptor | P14416 | HEK293 T-REx D2 cells, calcium flux agonist mode | activation, % at 2 µM | hit rate 0.53% among 340,000;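 active means activation over 3 SD above normal in the single-dose calcium agonist read, cut at about 30% in these data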
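Tetracycline-induced HEK293 T-REx cells with force-coupled D2 receptor, plated overnight at 30 C, loaded with no-wash calcium dye. After a 10 s baseline, compound was pin-added and calcium flux read kinetically for 180 s; calcium rises flagged agonists.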
D3 arrestin ag – confirmation of human D3 dopamine receptor agonists, beta-arrestin; DiscoveRx D3 beta-arrestin cells, luminescence, 90 min; hit rate 4% among 2,300; AID 720506; Potency, µM (titrated, usually from 76.9 µM), hits mostly activators; shares compounds with D2 ag-2; further: nearly all actives have a fitted effect of over 70% in size
Target sequence (P35462 whole entry, looked up): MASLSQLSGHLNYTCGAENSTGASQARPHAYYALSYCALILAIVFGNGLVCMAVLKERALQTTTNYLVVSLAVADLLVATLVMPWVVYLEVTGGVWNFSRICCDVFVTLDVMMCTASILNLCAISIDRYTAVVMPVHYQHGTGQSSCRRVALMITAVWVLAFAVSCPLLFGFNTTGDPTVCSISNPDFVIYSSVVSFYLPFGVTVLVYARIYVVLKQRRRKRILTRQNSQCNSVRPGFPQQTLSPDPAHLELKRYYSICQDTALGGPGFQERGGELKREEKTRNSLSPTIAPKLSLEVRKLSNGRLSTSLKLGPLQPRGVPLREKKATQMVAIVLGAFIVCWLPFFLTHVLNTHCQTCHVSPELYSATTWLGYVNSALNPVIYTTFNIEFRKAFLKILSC
D2 ag-3 – D2 receptor agonism, beta-arrestin counterscreen; hit rate 5.9% among 2,300; Potency, µM (top dose mostly 76.9 µM), actives largely listed as activators; shares compounds with D2 ag-2; DiscoveRx PathHunter D2 beta-arrestin, luminescence, 90 min; response scale: percent relative to full dopamine signal; further: nearly all actives have a fitted effect of over 70% in size
Large screens that a line does not name were inactive (follow-up assays come after a bar, where shown); ! = not active in a repeat. In the library only some 2.4% were active in any assay of this set; here they are far more common. Unless noted, the call rests on the fitted dose curve; in most records, active means well fitted activation curve with a large enough effect; inconclusive means small, poorly fitted or top-dose-only effect; inactive means flat fitted curve, though single readings scatter.

O=C(NCCN1CCN(c2ccccc2)CC1)Nc1ccc(Cl)cc1	D2 antagonist 82, D2 ag-2 75 | D3 arrestin ag inactive | D2 ag-3 inconclusive
Cc1cccc(C)c1NC(=O)NCCCN1CCN(c2ccccc2)CC1	D2 antagonist 72, D2 ag-1 inconclusive, D2 ag-2 74! | D3 arrestin ag inconclusive | D2 ag-3 inconclusive
O=C(NCCCn1ccnc1)C(=O)NCC(c1ccco1)N1CCN(c2ccc(F)cc2)CC1 (stereo unspecified)	none
CCN(CC)C(=O)/C(=C\c1ccncc1)NC(=O)c1ccccc1	none
COC(CNS(=O)(=O)c1ccc(Cl)cc1)c1ccccc1 (stereo unspecified)	none
O=C(CC1N=C2c3ccccc3N=C(SCC(=O)Nc3cccc(C(F)(F)F)c3)N2C1=O)NCc1cccs1 (stereo unspecified)	none (no result: D2 antagonist, D2 ag-1, D2 PAM-1)
CCn1c(=O)c(CCC(=O)N2CCN(c3ccccn3)CC2)c(C)c2c(C)nn(-c3ccccc3)c21	none | D3 arrestin ag inactive | D2 ag-3 inactive
O=C(NCCCn1ccnc1)C(=O)NCC(c1ccco1)N1CCN(c2ccccc2)CC1 (stereo unspecified)	D2 ag-1 54, D2 ag-2 63 | D3 arrestin ag inactive | D2 ag-3 inconclusive
Cc1cc(C)c(S(=O)(=O)NC2CC(C)(C)NC(C)(C)C2)cc1C	D2 ag-2 30 | D3 arrestin ag inactive | D2 ag-3 inactive
O=C(COc1cccc(Cl)c1)N1CCC(c2nc3ccccc3s2)CC1	none (no result: D2 antagonist, D2 ag-1, D2 PAM-1, D2 ag-2)
COc1cccc(CN2CCC(C(=O)N3CCN(Cc4ccc5c(c4)OCO5)CC3)CC2)c1	none
CN(C(=O)c1ccc(NC(=O)Cc2cccc(NC(=O)C3CCN(C(=O)C4CC4)CC3)c2)cc1)C1CCCC1	none | D3 arrestin ag inactive | D2 ag-3 inactive
COc1cc(S(=O)(=O)NCCc2c(C)[nH]c3ccccc23)c(C)cc1C	none (no result: D2 antagonist, D2 ag-1, D2 PAM-1)
Cc1c(C(=O)NCc2ccccc2Br)oc2c1-c1[nH]ncc1CC2	none (no result: D2 antagonist, D2 ag-1, D2 PAM-1, D2 ag-2)
Cc1cc(C)cc(-n2cnc3cc(C(=O)NCCc4ccccc4)ccc32)c1	none (no result: D2 antagonist, D2 ag-1, D2 PAM-1)
Cc1cc(Br)ccc1NC(=O)c1cn(C2CCCC2)c(=O)c2c1c1ccccc1n2C	none (no result: D2 antagonist, D2 ag-1, D2 PAM-1)
CCOC(=O)c1ccc(NC2SC(=O)N(Cc3cccc(C(=O)O)c3)C2=O)cc1 (stereo unspecified)	none (no result: D2 antagonist, D2 ag-1, D2 PAM-1, D2 ag-2)
COC(=O)c1c(-c2cccs2)csc1NC(=O)COc1ccc(C(C)C)cc1	none (no result: D2 antagonist, D2 ag-1, D2 PAM-1)
CCCCNS(=O)(=O)c1ccc2nc(-c3cccnc3)cc(C(=O)NCCC)c2c1	none (no result: D2 antagonist, D2 ag-1, D2 PAM-1)
COc1ccc(CNC(=O)c2cc(-c3ccc(C)c(C)c3)n[nH]2)cc1	none (no result: D2 antagonist, D2 ag-1, D2 PAM-1)
Cc1ccccc1C(=O)Nc1cccc(NC(=O)c2ccc(C(C)(C)C)cc2)c1	none (no result: D2 antagonist, D2 ag-1, D2 PAM-1)
CC(=O)Nc1nc(N)n(-c2ccccc2)n1	none
COc1ccc(CC(C)N2CCN(Cc3ccccc3)CC2)c(OC)c1 (stereo unspecified)	D2 antagonist 83.0, D2 ag-2 59.4 | D3 arrestin ag inactive | D2 ag-3 inactive
CCOc1ccc(/C(O)=C2/C(=O)C(=O)N(c3ncccn3)C2c2ccccc2)cc1 (stereo unspecified)	D2 ag-2 50 | D3 arrestin ag inactive | D2 ag-3 inactive
CCOc1ccc(C(=O)Nc2cccc(-c3nc4cccnc4s3)c2C)cc1OCC	none (no result: D2 antagonist, D2 ag-1, D2 PAM-1)
Cc1ccc(CN2CCN(c3ccccn3)CC2)s1	D2 antagonist 94, D2 ag-1 65, D2 PAM-1 68 | D3 arrestin ag inconclusive | D2 ag-3 0.16µM
Cc1ccc(C2C=C(c3ccc(Cl)cc3)Nc3nc(NC(=O)c4ccco4)nn32)cc1 (stereo unspecified)	none (no result: D2 antagonist, D2 ag-1, D2 PAM-1)
CN(C(=O)c1ccc(C#N)cc1)c1nnc(-c2ccccn2)s1	none
CC(C)C(=O)Nc1ccc2c(c1)nc(CCN1CCN(c3ccccn3)CC1)n2C	D2 antagonist 33, D2 ag-1 inconclusive, D2 ag-2 67 | D3 arrestin ag inconclusive | D2 ag-3 inactive
Cc1cc(O)c2c(C)c(CC(=O)NCc3ccccc3Cl)c(=O)oc2c1	none (no result: D2 antagonist, D2 ag-1, D2 PAM-1)
c1ccc(C2=NN(c3ccccc3)CC2)cc1	none
Cc1cc(C)cc(Nc2cc(=O)n(C3CCCCC3)c(=O)[nH]2)c1	none
CCC(=O)N1CCc2cc(S(=O)(=O)CCC(=O)Nc3cccc(C)n3)ccc21	D2 ag-2 35 | D3 arrestin ag inactive | D2 ag-3 inactive
Cc1ccc(NC(=O)C[n+]2cc(-c3ccccc3)n3c2CCC3)cc1	D2 antagonist 56.1, D2 ag-2 70.8 | D3 arrestin ag inactive | D2 ag-3 inactive
COc1ccc(S(=O)(=O)NC(C)C(=O)N2CCCC2)cc1Cl (stereo unspecified)	none
COc1cccc(CNC(=O)c2ccc(-n3c(C)cc4c3CCCC4)cc2)c1	none (no result: D2 antagonist, D2 ag-1, D2 PAM-1)
Cc1onc(-c2ccccc2)c1C(=O)NNC(=S)NC(=O)c1ccc(Br)cc1	D2 antagonist 36, D2 ag-2 46 | D3 arrestin ag inactive | D2 ag-3 inactive
COc1cc(NC(=O)Cn2c(=O)n(Cc3ccccc3Cl)c(=O)c3cc(OC)c(OC)cc32)cc(OC)c1	none (no result: D2 antagonist, D2 ag-1, D2 PAM-1)
COc1ccc(-c2noc(CSc3nnc(-c4ccc(Cl)cc4)n3C)n2)cc1OC	none (no result: D2 antagonist, D2 ag-1, D2 PAM-1)
CCCSc1ncc(Cl)c(C(=O)Nc2nc3ccc(C)cc3s2)n1	none (no result: D2 antagonist, D2 ag-1, D2 PAM-1)
CSc1cccc(NC(=O)Cn2ncn3c(cc4ccccc43)c2=O)c1	none (no result: D2 antagonist, D2 ag-1, D2 PAM-1)
c1ccc(N2CCN(c3c4c(nc5ncnn35)CCC4)CC2)cc1	none
COc1ccccc1OCCNC(=O)CCNC(=O)c1ccccc1OC	none | D3 arrestin ag inactive | D2 ag-3 inactive
CCOC(=O)C1CCN(C(=O)COc2ccc(S(=O)(=O)NC(C)C)cc2Cl)CC1	none
C=CCN(CC=C)CCOc1ccccc1	D2 ag-2 53.1 | D3 arrestin ag inactive | D2 ag-3 inactive
O=C(NC(Nc1nc2ccc([N+](=O)[O-])cc2s1)(C(F)(F)F)C(F)(F)F)c1cccnc1	none | D3 arrestin ag inactive | D2 ag-3 inactive
COc1ccccc1N(CC(=O)NCCSCc1ccc(C)cc1)S(=O)(=O)c1ccccc1	none | D3 arrestin ag inactive | D2 ag-3 inactive
Cn1c(N)c(C(=O)CSc2nnc(-c3cccs3)n2C2CC2)c(=O)[nH]c1=O	D2 ag-1 inconclusive, D2 ag-2 76.9 | D3 arrestin ag inactive | D2 ag-3 inactive
O=C(CCN1C(=O)COc2ccccc21)NCCCN1CCN(c2ccccc2F)CC1	D2 antagonist 82.0, D2 ag-2 69.2 | D3 arrestin ag inactive | D2 ag-3 inactive
